According to PubChem BioAssay AID1159580 (chemical genetic matrix, 2015):
Out of some 5,500 compounds screened, about 2,000 (36%) were called active. About 18% were inconclusive and are not listed. Cut-off read from the data, not from the text of the source: active = normalized growth mostly below about 0.91 (no sharp cut-off); inconclusive = no clear call, values can overlap the other calls; inactive = mostly above about 0.92. This is one part of the list.

Assay: chemical genetic growth profiling, strain panel (AID 1159580);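 note: tested at 20 µM; growth read once vehicle control cultures reached saturation at 30 °C; 1 = growth at the plate median or of vehicle wells; lower values mean less growth of the strain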
Settings: growth OD

Measured: normalized growth

CC1=CC(=O)C(C(C)C)=CC1=O
active: S. cerevisiae deletion strains, locus YKR001C, strain vps1, hits give low values 0.727 | S. cerevisiae deletion strains, locus YKR026C, strain gcn3, hits give low values 0.903 | S. cerevisiae deletion strains, locus YLL026W, hits give low values 0.838 | S. cerevisiae deletion strains, locus YLR027C, strain aat2, hits give low values 0.638 | S. cerevisiae deletion strains, locus YLR221C, strain rsa3, hits give low values 0.355 | S. cerevisiae deletion strains, locus YLR258W, strain gsy2, hits give low values 0.902 | S. cerevisiae deletion strains, locus YLR262C, strain YPT6 (second series), hits give low values 0.724 | S. cerevisiae deletion strains, locus YLR268W, strain sec22, hits give low values 0.764 | S. cerevisiae deletion strains, locus YLR320W, strain mms22, hits give low values 0.721 | S. cerevisiae deletion strains, locus YLR330W, strain CHS5, hits give low values 0.648 | S. cerevisiae deletion strains, locus YLR342W, strain FKS1 (second series), hits give low values 0.749 | S. cerevisiae deletion strains, locus YLR357W, strain rsc2, hits give low values 0.632 | S. cerevisiae deletion strains, locus YLR371W, strain rom2, hits give low values 0.715 | S. cerevisiae deletion strains, locus YLR418C, strain cdc73, hits give low values 0.54 | S. cerevisiae deletion strains, locus YML032C, strain rad52, hits give low values 0.89 | S. cerevisiae deletion strains, locus YML120C, strain ndi1, hits give low values 0.13 | S. cerevisiae deletion strains, locus YMR058W, strain fet3, hits give low values 0.759 | S. cerevisiae deletion strains, locus YMR125W, strain sto1, hits give low values 0.397 | S. cerevisiae deletion strains, locus YMR129W, hits give low values 0.839 | S. cerevisiae deletion strains, locus YMR205C, strain PFK2, hits give low values 0.868 | S. cerevisiae deletion strains, locus YMR223W, strain ubp8, hits give low values 0.847 | S. cerevisiae deletion strains, locus YMR307W, strain GAS1, hits give low values 0.49 | S. cerevisiae deletion strains, locus YNL071W, strain lat1, hits give low values 0.274 | S. cerevisiae deletion strains, locus YNL233W, strain BNI4, hits give low values 0.657 | S. cerevisiae deletion strains, locus YNL248C, strain rpa49, hits give low values 0.409 | S. cerevisiae deletion strains, locus YNL271C, strain bni1, hits give low values 0.917 | S. cerevisiae deletion strains, locus YNL298W, strain CLA4, hits give low values 0.899 | S. cerevisiae deletion strains, locus YNL307C, strain MCK1, hits give low values 0.589 | S. cerevisiae deletion strains, locus YNL322C, strain KRE1 (second series), hits give low values 0.876 | S. cerevisiae deletion strains, locus YOL147C, strain pex11, hits give low values 0.872 | S. cerevisiae deletion strains, locus YOR001W, strain rrp6, hits give low values 0.664 | S. cerevisiae deletion strains, locus YOR106W, strain vam3, hits give low values 0.72 | S. cerevisiae deletion strains, locus YOR144C, strain elg1, hits give low values 0.916 | S. cerevisiae deletion strains, locus YOR184W, strain ser1, hits give low values 0.686 | S. cerevisiae deletion strains, locus YOR290C, strain snf2, hits give low values 0.844 | S. cerevisiae deletion strains, locus YPL051W, strain arl3, hits give low values 0.886 | S. cerevisiae deletion strains, locus YPL240C, strain hsp82, hits give low values 0.837 | S. cerevisiae deletion strains, locus YPL241C, strain CIN2, hits give low values 0.925 | S. cerevisiae deletion strains, locus YPR163C, strain tif3, hits give low values 0.725 | S. cerevisiae deletion strains, locus YPR167C, strain met16, hits give low values 0.916 | S. cerevisiae deletion strains, strain wtn01, hits give low values 0.797 | S. cerevisiae strains, strain wild type, hits give low values 0.579
inactive: S. cerevisiae deletion strains, locus YJR066W, strain TOR1, hits give low values 0.903 | S. cerevisiae deletion strains, locus YKL009W, strain mrt4, hits give low values 0.936 | S. cerevisiae deletion strains, locus YKL068W, hits give low values 0.961 | S. cerevisiae deletion strains, locus YKL085W, strain MDH1 (second series), hits give low values 0.965 | S. cerevisiae deletion strains, locus YKL085W, strain MDH1, hits give low values 0.965 | S. cerevisiae deletion strains, locus YKL160W, strain elf1, hits give low values 0.951 | S. cerevisiae deletion strains, locus YKL190W, strain CNB1, hits give low values 0.946 | S. cerevisiae deletion strains, locus YKR091W, strain srl3, hits give low values 0.999 | S. cerevisiae deletion strains, locus YLL001W, strain dnm1, hits give low values 1.01 | S. cerevisiae deletion strains, locus YLL041C, strain sdh2, hits give low values 0.95 | S. cerevisiae deletion strains, locus YLR039C, strain RIC1, hits give low values 0.691 | S. cerevisiae deletion strains, locus YLR058C, strain SHM2, hits give low values 0.946 | S. cerevisiae deletion strains, locus YLR102C, strain apc9, hits give low values 0.95 | S. cerevisiae deletion strains, locus YLR113W, strain HOG1, hits give low values 0.986 | S. cerevisiae deletion strains, locus YLR262C, strain YPT6, hits give low values 0.643 | S. cerevisiae deletion strains, locus YLR342W, strain FKS1, hits give low values 1.01 | S. cerevisiae deletion strains, locus YLR370C, strain arc18, hits give low values 1.01 | S. cerevisiae deletion strains, locus YLR384C, strain iki3, hits give low values 0.987 | S. cerevisiae deletion strains, locus YML016C, strain PPZ1, hits give low values 0.978 | S. cerevisiae deletion strains, locus YML124C, strain tub3, hits give low values 0.943 | S. cerevisiae deletion strains, locus YMR078C, strain ctf18, hits give low values 0.912 | S. cerevisiae deletion strains, locus YMR231W, strain pep5, hits give low values 1.01 | S. cerevisiae deletion strains, locus YNL067W, strain RPL9B, hits give low values 0.925 | S. cerevisiae deletion strains, locus YNL183C, strain NPR1, hits give low values 0.892 | S. cerevisiae deletion strains, locus YNL209W, strain ssb2, hits give low values 1 | S. cerevisiae deletion strains, locus YNL250W, strain rad50, hits give low values 0.972 | S. cerevisiae deletion strains, locus YNR049C, strain mso1, hits give low values 0.986 | S. cerevisiae deletion strains, locus YNR052C, strain pop2, hits give low values 0.922 | S. cerevisiae deletion strains, locus YOL012C, strain htz1 0.626 | S. cerevisiae deletion strains, locus YOR061W, strain CKA2, hits give low values 0.98 | S. cerevisiae deletion strains, locus YOR069W, strain VPS5, hits give low values 0.961 | S. cerevisiae deletion strains, locus YOR070C, strain gyp1, hits give low values 0.976 | S. cerevisiae deletion strains, locus YOR080W, strain dia2, hits give low values 0.999 | S. cerevisiae deletion strains, locus YOR083W, strain WHI5, hits give low values 0.904 | S. cerevisiae deletion strains, locus YOR136W, strain idh2, hits give low values 0.924 | S. cerevisiae deletion strains, locus YOR231W, strain MKK1, hits give low values 0.967 | S. cerevisiae deletion strains, locus YOR265W, strain rbl2, hits give low values 0.997 | S. cerevisiae deletion strains, locus YOR270C, strain vph1, hits give low values 0.777 | S. cerevisiae deletion strains, locus YOR316C, strain cot1, hits give low values 0.949 | S. cerevisiae deletion strains, locus YPL078C, strain atp4, hits give low values 0.912 | S. cerevisiae deletion strains, locus YPL106C, strain sse1, hits give low values 0.923 | S. cerevisiae deletion strains, locus YPL256C, strain CLN2, hits give low values 0.964 | S. cerevisiae deletion strains, locus YPR119W, strain clb2, hits give low values 0.938 | S. cerevisiae deletion strains, locus YPR141C, strain kar3, hits give low values 0.941
